The full ranking holds about 110,000 compounds; the median of “z-score” is about -0.1, and the highest 2% start at about 2. Shown is part of a subset that was picked to be rich in the highest values. Activity calls are given as the source filed them.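 Rule for the calls: active = z-score in the third read window above 3 or below -3; inactive = the rest.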
What follows are compounds tested against Metabotropic glutamate receptor 8 (Rattus norvegicus) (UniProt P70579) (assay: mGluR8 Gi/Go-coupled signaling modulation – cell-based, rat, thallium flux, HTS, primary screen (AID 488969)). Settings: HEK293 rat mGluR8, GIRK (G protein-gated inwardly rectifying potassium channel) thallium flux, FluoZin2; at 10 µM; stronger effect = higher value; submaximal glutamate (EC20) added with thallium.
Chain of Metabotropic glutamate receptor 8 (Rattus norvegicus) (P70579 whole entry, looked up): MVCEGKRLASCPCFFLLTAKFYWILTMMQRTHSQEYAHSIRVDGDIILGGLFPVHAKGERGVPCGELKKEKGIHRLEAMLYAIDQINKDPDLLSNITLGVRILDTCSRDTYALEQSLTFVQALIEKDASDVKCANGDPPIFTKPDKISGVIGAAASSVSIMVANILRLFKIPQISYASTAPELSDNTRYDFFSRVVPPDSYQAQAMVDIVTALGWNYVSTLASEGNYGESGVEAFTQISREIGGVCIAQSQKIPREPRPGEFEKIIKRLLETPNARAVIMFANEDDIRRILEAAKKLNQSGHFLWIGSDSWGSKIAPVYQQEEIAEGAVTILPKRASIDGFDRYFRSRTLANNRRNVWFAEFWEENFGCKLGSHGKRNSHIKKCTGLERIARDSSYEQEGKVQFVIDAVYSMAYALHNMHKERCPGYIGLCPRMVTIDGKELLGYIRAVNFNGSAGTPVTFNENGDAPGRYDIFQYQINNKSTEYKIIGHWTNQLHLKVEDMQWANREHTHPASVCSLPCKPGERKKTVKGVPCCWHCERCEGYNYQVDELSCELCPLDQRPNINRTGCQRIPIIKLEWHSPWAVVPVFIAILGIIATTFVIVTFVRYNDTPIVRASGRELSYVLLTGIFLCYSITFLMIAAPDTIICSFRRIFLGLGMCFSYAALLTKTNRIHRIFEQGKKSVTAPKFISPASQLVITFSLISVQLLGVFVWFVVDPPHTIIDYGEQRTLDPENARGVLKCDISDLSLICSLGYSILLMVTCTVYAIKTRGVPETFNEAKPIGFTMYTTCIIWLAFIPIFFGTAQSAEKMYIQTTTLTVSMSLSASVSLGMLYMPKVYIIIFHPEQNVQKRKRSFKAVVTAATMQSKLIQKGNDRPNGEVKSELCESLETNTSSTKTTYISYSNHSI

Q: For `Cc1ccc(CC2CC(=O)N(c3nc4ccccc4n3C)C2=O)cc1` (stereo not given), which z-score is on record?
A: Its z-score is -0.156.

Q: For `O=C(COC(=O)c1cn(-c2ccccc2)nc1-c1ccc(F)cc1)Nc1ncc(Cl)cc1Cl`, which z-score is on record?
A: The z-score was 0.0446.

Q: For `O=C(c1ccccc1)N1CCCC(c2nc3c(nnn3Cc3ccccc3)c(=O)[nH]2)C1` (stereo not given), which z-score is on record?
A: The z-score was -0.398.

Q: Which z-score does the source give for `O=S(=O)(Nc1ccc(N=Nc2ccccc2)cc1)c1ccccc1` here?
A: Its z-score is -0.241.

Q: Which z-score does the source give for `O=C1c2ccccc2C(Nc2ccc(S(=O)(=O)N3CCOCC3)cc2)N1c1ccccn1` (stereo not given) here?
A: Its z-score is -0.244.

Q: How did the z-score turn out when `O=C1CCC2CCCCC2(O)O1` (stereo not given) was run?
A: The z-score was -0.0285.

Q: Which z-score does the source give for `O=S(=O)(NC1CC1)c1ccc(S(=O)(=O)N(Cc2ccccn2)C2CCCC2)cc1` here?
A: The z-score was -0.114.

Q: How did the z-score turn out when `O=C(/C=C/c1ccccc1Cl)NCc1ccco1` was run?
A: Its z-score is -0.133.

Q: `COc1ccc(NC(=S)N2CCC(N(C)CCN3CCOCC3)CC2)cc1Cl` was tested. Which z-score did it give?
A: Its z-score is -0.269.

Q: `CCCOc1ccc(C(=O)Nc2cc(-c3nn4c(C)nnc4s3)ccc2C)cc1` was tested. Which z-score did it give?
A: Its z-score is -0.185.

Q: With `Cc1ccc(-n2c(N)c(C(=O)NCc3ccco3)sc2=S)cc1` as the compound, how does the z-score read?
A: Its z-score is -0.322.

Q: For `C=CCNC(=O)CC(C)C(CCCCC)C(=O)O` (stereo not given), which z-score is on record?
A: Its z-score is -0.15.

Q: For `Cc1cccc2c(=O)cc(C)n(Cc3ccccc3)c12`, which z-score is on record?
A: Its z-score is -0.148.

Q: With `CC(Oc1ccc2ccccc2c1)C(=O)NNC(=S)NC(=O)c1ccco1` (stereo not given) as the compound, how does the z-score read?
A: Its z-score is 4.46 (active).

Q: For `O=C(Nc1nc(-c2cc(Cl)sc2Cl)cs1)c1ccc(Br)s1`, which z-score is on record?
A: Its z-score is 0.0927.

Q: For `CCCn1c(O)c(CN2CCCCC2)c(C)c(C#N)c1=O`, which z-score is on record?
A: Its z-score is -0.183.

Q: How did the z-score turn out when `Nc1sccc1C(=O)c1ccccc1` was run?
A: The z-score was 11 (active).

Q: With `CCC(C)NS(=O)(=O)c1ccc(NC(=O)c2ccc([N+](=O)[O-])cc2Cl)cc1` (stereo not given) as the compound, how does the z-score read?
A: The z-score was 0.0866.

Q: With `COc1cccc(C(=O)CSc2nnc(-c3cc(OC)cc(OC)c3)o2)c1` as the compound, how does the z-score read?
A: The z-score was 0.263.

Q: For `COc1cccc(-c2cc(C(=O)Nc3cnn(Cc4ccccc4C)c3)no2)c1`, which z-score is on record?
A: Its z-score is 0.0739.

Q: `CCCN(CCC)S(=O)(=O)c1ccc(C(=O)Nc2nc(-c3ccccc3)c(C(=O)OCC)s2)cc1` was tested. Which z-score did it give?
A: The z-score was -0.243.

Q: With `CCC(C)n1c(SCC(=O)NC(=O)Nc2ccc3c(c2)OCCO3)nc2ccccc2c1=O` (stereo not given) as the compound, how does the z-score read?
A: Its z-score is 4.47 (active).

Q: `O=C(CSc1nc2ccccc2s1)NNC(=O)Nc1ccc(Cl)c(Cl)c1` was tested. Which z-score did it give?
A: The z-score was -0.0417.

Q: Which z-score does the source give for `CCOC(=O)c1ccc(NC(=O)COC(=O)Cc2csc(-c3ccccc3)n2)cc1` here?
A: The z-score was -0.252.

Q: With `NC(=O)c1cccnc1Nc1ccccc1Cl` as the compound, how does the z-score read?
A: The z-score was -0.423.

Q: How did the z-score turn out when `O=C(NC(=S)Nc1ncc(Br)cc1Br)c1cncc(Br)c1` was run?
A: Its z-score is 0.278.

Q: For `CCCCC(=O)Nc1ccc(C(=O)NNC(=O)CCCOc2ccc(Cl)cc2Cl)cc1`, which z-score is on record?
A: The z-score was -0.184.

Q: How did the z-score turn out when `Cc1csc(NC(=O)CSCC(=O)Nc2ccccc2)n1` was run?
A: Its z-score is 0.462.

Q: Which z-score does the source give for `C=CCc1cccc(/C=N/NC(=O)CCCNc2ccc(C)cc2)c1O` here?
A: Its z-score is -0.144.

Q: `CCOC(=O)CN1NC2(CCC(C(C)(C)C)CC2)NC1=S` (stereo not given) was tested. Which z-score did it give?
A: The z-score was 2.66.

Q: `CC12CCC(C(=O)N(NC(=O)c3ccccc3Cl)C1=O)C2(C)C` (stereo not given) was tested. Which z-score did it give?
A: Its z-score is 0.00342.

Q: With `CN(NC(=O)Nc1ccc(Cl)cc1)c1ncc(C(F)(F)F)cc1Cl` as the compound, how does the z-score read?
A: Its z-score is 0.137.

Q: For `COc1ccccc1C(=O)NNC(=S)NC(=O)c1sc2ccccc2c1Cl`, which z-score is on record?
A: Its z-score is 4.01 (active).

Q: With `O=C(N/N=C\c1cc(Br)cs1)C1COc2ccccc2O1` (stereo not given) as the compound, how does the z-score read?
A: The z-score was 2.32.

Q: How did the z-score turn out when `CC1CCN(c2ccccc2NC(=S)NC(=O)c2ccco2)CC1` was run?
A: Its z-score is 3.89 (active).

Q: `Cc1cc(C)n2nc(SCC(=O)N3CCc4ccccc43)nc2n1` was tested. Which z-score did it give?
A: Its z-score is 0.255.

Q: For `CC(C)N1C(=S)SC(C)(C)C1NO` (stereo not given), which z-score is on record?
A: Its z-score is -0.154.

Q: `CCOc1ccc(NC(=O)c2cc3cc4ccc(OC)cc4nc3o2)cc1` was tested. Which z-score did it give?
A: Its z-score is 0.334.

Q: Which z-score does the source give for `CC(NS(=O)(=O)c1ccc(CCC(=O)NCc2cccnc2)cc1)c1ccccc1` (stereo not given) here?
A: The z-score was 0.0386.

Q: How did the z-score turn out when `CCC(C)NC(=O)/C(=C/c1ccco1)c1ccccc1` (stereo not given) was run?
A: Its z-score is -0.109.

Q: How did the z-score turn out when `C/C(=N\Nc1ccc([N+](=O)[O-])cc1[N+](=O)[O-])c1ccc(-n2nncc2C(C)(C)C)cc1` was run?
A: The z-score was -2.37.

Q: How did the z-score turn out when `CC1=C(n2nnc3ccccc32)C(c2ccccc2)C(C#N)=C(N)O1` (stereo not given) was run?
A: The z-score was 3.38 (active).

Q: With `CNC(=O)C1=C(C)Nc2nc3ccccc3n2C1c1cccc(OC)c1` (stereo not given) as the compound, how does the z-score read?
A: Its z-score is -0.775.

Q: With `O=C(NC(=S)N1CCN(c2ccc(C(F)(F)F)cc2[N+](=O)[O-])CC1)c1cccs1` as the compound, how does the z-score read?
A: The z-score was 8.9 (active).

Q: For `COc1ccc(CCC(=O)NCc2cnn(C)c2)cc1`, which z-score is on record?
A: The z-score was 3.37 (active).

Q: For `CCOC(=O)C1=C(C)Nc2nc3ccccc3n2C1c1ccccc1` (stereo not given), which z-score is on record?
A: Its z-score is 0.0404.

Q: Which z-score does the source give for `S=C(Nc1ccccc1Oc1ccccc1)Nc1cccc(Cl)c1Cl` here?
A: The z-score was 4.09 (active).

Q: How did the z-score turn out when `Fc1ccccc1NC(=S)Nc1ccc(Br)cc1` was run?
A: The z-score was 0.657.

Q: Which z-score does the source give for `CCOc1ccccc1N1CCN(C(=O)c2ccccc2)CC1` here?
A: The z-score was -1.51.

Q: For `COc1ccc2nc(SCC(=O)O)nc(C)c2c1`, which z-score is on record?
A: Its z-score is -0.216.

Q: Which z-score does the source give for `O=C(/C=C/c1ccccc1)C1C(=O)c2ccccc2C1=O` here?
A: Its z-score is 4.21 (active).

Q: How did the z-score turn out when `Cc1ccccc1C(=O)NC(=S)Nc1ccc(S(=O)(=O)N(C)c2ccccc2)cc1` was run?
A: Its z-score is 1.07.

Q: How did the z-score turn out when `Cc1ccc(N(CC(=O)N2CCOCC2)S(=O)(=O)c2ccccc2)cc1` was run?
A: Its z-score is 0.464.

Q: `Cc1cc(NC(=O)c2c(F)cccc2Cl)n(-c2nc3ccccc3[nH]2)n1` was tested. Which z-score did it give?
A: The z-score was 3.06 (active).

Q: For `Cc1cc(C)c(NC(=O)c2ccccc2N(C)S(C)(=O)=O)c(C)c1`, which z-score is on record?
A: The z-score was 0.0701.

Q: For `CC(=O)N1c2c(cc(Br)cc2S(=O)(=O)NCC2COc3ccccc3O2)CC1C` (stereo not given), which z-score is on record?
A: Its z-score is 0.248.

Q: How did the z-score turn out when `c1ccc(Cn2c(Sc3nnnn3-c3ccccc3)nnc2-c2ccccc2)cc1` was run?
A: Its z-score is 0.223.

Q: For `Cc1ccc(NC(=O)N2CCC(C(=O)NCc3ccc(F)cc3)CC2)cc1`, which z-score is on record?
A: The z-score was 2.21.

Q: For `CN1CCN(Cc2nc3c(c(=O)[nH]c(=O)n3C)n2CCc2ccccc2)CC1`, which z-score is on record?
A: Its z-score is -0.00916.

Q: For `CCc1nc(Nc2ccc(OC)c(OC)c2)c2nnn(Cc3ccccc3Cl)c2n1`, which z-score is on record?
A: Its z-score is 0.049.

Q: For `CCOC(=O)N1CCN(Cc2nc(N)nc(Nc3ccc(OCC)cc3)n2)CC1`, which z-score is on record?
A: Its z-score is -0.27.

Q: For `CC(=O)Nc1cccc2c1C(=O)N(c1cccc(C)c1)C2=O`, which z-score is on record?
A: The z-score was 3.13 (active).

Q: How did the z-score turn out when `Cc1ccccc1C(=O)Nc1nncs1` was run?
A: Its z-score is -0.0319.

Q: With `CC1CSc2ccccc2NC1=S` (stereo not given) as the compound, how does the z-score read?
A: Its z-score is 3.72 (active).

Q: Which z-score does the source give for `CCOC(=O)c1sc(NC(=O)c2ccco2)nc1-c1ccccc1` here?
A: The z-score was 0.0322.

Q: With `Cc1sc2ncnc(SCC(=O)N3CCCC3)c2c1C` as the compound, how does the z-score read?
A: Its z-score is 0.342.

Q: `OC(COc1ccccc1)Cn1c2ccccc2c2ccccc21` (stereo not given) was tested. Which z-score did it give?
A: Its z-score is -0.0732.

Q: With `Cc1ccc(SCCC(=O)Nc2ccc(Br)c(C)c2)cc1` as the compound, how does the z-score read?
A: Its z-score is -0.0218.

Q: With `O=C(Nc1ccccc1)N1CCc2ccccc21` as the compound, how does the z-score read?
A: The z-score was -0.39.

Q: Which z-score does the source give for `COc1ccc(CCn2nnnc2C(c2ccc(C)cc2)N2CCN(C)CC2)cc1OC` (stereo not given) here?
A: Its z-score is 0.0408.

From PubChem BioAssay AID488969 (Vanderbilt High Throughput Screening Facility, 2010)
